Assay outcomes as filed in PubChem.
FMDV inh = High Throughput Screening for Foot and Mouth Disease Virus Antivirals. FMDV antiviral cell-based qHTS. Potency, µM (titrated, usually from 57.9 µM), inactives show at the top dose activity change, negative = inhibition, usual class: inhibitors. 410,000 compounds, 1.2% hits. AID 1159524, 2015; calls by dose curve; tested in HEK293T cells; also: read-out not given here; potency is read from the fitted curve at half-maximal effect; nearly all actives have a fitted effect of over 45% in size
Marburg entry inh = qHTS for inhibitors of binding or entry into cells for Marburg Virus; Marburg virus pseudotyped entry inhibition, cell reporter; Potency, µM (top dose mostly 37.8 µM), for inactives: at the top dose activity change, negative = inhibition, most hits filed as inhibitors; 300,000 compounds, 1.8% hits; calls by dose curve; tested in HEK293 cells; also: potency is read from the fitted curve at half-maximal effect
HCV inhibitor = qHTS Assay for Inhibitors of Hepatitis C Virus (HCV); Potency, µM (doses to about 41.8 µM), for inactives: at the top dose activity change, negative = inhibition, most hits filed as inhibitors; Huh7.5.1 HCVcc-Cre infection, luciferase reporter, 44 h; 340,000 compounds, 3.4% hits; AID 651820, 2012; also: potency is read from the fitted curve at half-maximal effect
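Cells (1,000/well) were plated 4 h before compound, then infected with HCVcc-Cre virus (~0.5 moi). After 44 h further culture, infection was read as luciferase luminescence following a 15 min substrate incubation at room temperature.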
FBPA Giardia inh = qHTS Assay for Inhibitors of Fructose-1,6-bisphosphate Aldolase from Giardia Lamblia | 290,000 compounds, 0.71% hits | Potency, µM (highest dose often 59.6 µM), without a hit: at the highest dose activity, negative = inhibition, most hits filed as inhibitors | purified Giardia FBPA; also: potency is read from the fitted curve at half-maximal effect; nearly all actives have a fitted effect of over 55% in size
Target sequence (A8B2U2 whole entry, looked up): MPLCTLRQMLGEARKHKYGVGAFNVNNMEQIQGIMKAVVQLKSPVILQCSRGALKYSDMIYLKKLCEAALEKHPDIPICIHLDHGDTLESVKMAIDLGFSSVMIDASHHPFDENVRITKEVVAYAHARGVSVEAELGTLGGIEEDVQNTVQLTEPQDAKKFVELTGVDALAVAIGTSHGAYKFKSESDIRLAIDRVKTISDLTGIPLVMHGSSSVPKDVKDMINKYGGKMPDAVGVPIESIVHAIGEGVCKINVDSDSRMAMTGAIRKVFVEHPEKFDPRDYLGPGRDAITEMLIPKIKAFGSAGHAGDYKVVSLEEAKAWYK
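Giardia FBPA (40 nM reagent) was preincubated 10 min at RT with compound (up to 57.5 uM final), then substrate plus GAPDH/TPI/NAD/arsenate coupling system with diaphorase/resazurin was added; resorufin fluorescence (525/598 nm) was read after 20 min.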
HCMV inh = qHTS Assay for inhibitors of the human cytomegalovirus (HCMV); HFF cells, HCMV-luciferase reporter, 72 h; active compounds read low; activity change, negative = inhibition, % at 57.5 µM; AID 1259415, 2018; 410,000 compounds, 4.5% hits; in the data active = activity change below about -60%; inconclusive = no clear call, values can overlap the other calls; inactive = above about -39%
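Luciferase read-out from HCMV-luciferase-infected HFFs (MOI 1 PFU/cell) 72 h post infection at 37C; compounds added after 16 h cell attachment; activity normalized between buffer-only basal and Salinomycin (10uM) inhibitor controls.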
LASV entry inh = qHTS for Inhibitors of binding or entry into cells for Lassa Virus; Lassa virus pseudotype entry inhibition, cell reporter; Potency, µM (top dose mostly 37.9 µM), for the others: at the highest dose activity change, negative = inhibition, actives largely listed as inhibitors; 300,000 compounds, 1.2% hits; calls by dose curve; tested in HEK293 cells; also: potency is read from the fitted curve at half-maximal effect; nearly all actives have a fitted effect of over 50% in size
Starred values were filed as active, the others as inactive; u = inconclusive; x = no result shown; [ ] = remark or other dose. A selection: hits, their analogues and other compounds. The true share with any hit is near 8.3%. Unless noted, calls follow the shape of the dose curve; as a rule, active = well fitted curve in the direction sought with a large enough effect; inconclusive = small, poorly fitted or top-dose-only effect, or another doubt; inactive = no such curve, though single readings can be large; an effect the other way counts as inactive or inconclusive. % is scaled to controls: 0 for no effect and ±100 for the full control effect.

SMILES | FMDV inh | Marburg entry inh | HCV inhibitor | FBPA Giardia inh | HCMV inh | LASV entry inh
CCCCCc1cc(=O)oc2c(C(CCN3CCCCC3)c3ccc4c(c3)OCO4)c(OC)cc(OC)c12 (centres undefined) | -21% | x | u | -13% | -80* | x
CCOC(=O)C1=C(CN2CCN(c3ccc(C)cc3C)CC2)NC(=O)NC1c1ccc(OC)cc1 (centres undefined) | u | x | x | x | -82* | u
COCCN1CCN(C(=O)c2cnn(-c3ncc4c(n3)-c3ccc(OC)cc3CC4)c2C2CC2)CC1 | -22% | x | x | x | x | x
COc1cc(OC)cc(-c2nnc3n2N=C(c2ccc(OC)cc2OC)CS3)c1 | x | x | x | 1% | x | x
CCCOc1ccc2nc(NC(=O)OC)[nH]c2c1 | 9% | u | 5%[8.37 µM] | 1% | x | -28%
Cc1oc(C(C)(C)C)cc1C(=O)NC1CCN(Cc2ccccc2)CC1 | -21% | 10µM* | u | 11% | -25 | u
O=[N+]([O-])c1ccc(COc2ccc(-c3[nH]ncc3-c3ccc(Cl)cc3)c(O)c2)cc1 | 32µM* | u | u | 15% | -7 | u
Cc1ccc(C)c2c3c([nH]c12)-c1nonc1CC3 | -2% | 10% | 10µM* | -2% | -8 | -8%
COc1ccccc1NC(=O)Cn1c(=O)n(-c2ccc(C)cc2)c(=O)c2ccc(C(=O)NCc3ccco3)cc21 | 7% | u | x | x | -29 | 5%[46.1 µM]
O=C(Nc1ccncc1)c1c(Cl)cccc1Cl | -2% | x | -15% | 9% | -66* | x
Cc1ccc(S(=O)(=O)CC(=O)Nc2ccc(S(=O)(=O)Nc3ccccn3)cc2)cc1 | 53% | x | 15% | 5% | 9 | x
Cc1ccc(NC(=O)C(Cc2c[nH]c3ccccc23)NC(=O)OCC(C)C)cc1 (centres undefined) | 13% | u | x | x | -2 | u
COc1ccc(NC(=S)NC2CC3CCCC(C2)N3C2CC2)cc1 (centres undefined) | 4% | u | u | 0% | u | -3%
CCOc1ccc(NC(=S)N=Nc2c(O)[nH]c3ccccc23)cc1 | -21% | u | 13µM* | 6% | -11 | u
Cc1c(C(=O)Nc2cnccn2)oc2ccccc12 | 48% | -2% | u | -1% | 172 | 29%[14.3 µM]
CCN1C(=O)[C@H]2[C@H]3[C@H](O)[C@H](O)C/C(=N\OC[C@H]4O[C@H](c5ccccc5)C=C[C@@H]4Oc4ccc(OC)cc4)[C@@H]3CC[C@H]2C1=O | x | -28%[14.2 µM] | x | x | x | x
CCN(CC)S(=O)(=O)c1ccc(NC(=O)c2ccc(N(C)S(C)(=O)=O)cc2)cc1 | 4µM* | -53% | 4.5µM* | 3% | -67* | u
COc1ccc(/C=C2\Sc3ccc(C(=O)NCc4cccnc4)cc3N(C)C2=O)cc1OC | u | u | 8.9µM* | 2% | -27 | u
Cc1ccc(CNC(=O)c2nn(-c3ccc(Cl)cc3)nc2CO)cc1 | -14% | -5%[46.1 µM] | x | x | 10 | u
O=C(NCc1nnc(SCc2ccccc2)n1-c1ccc(F)cc1)C12CC3CC(CC(C3)C1)C2 | 25µM* | u | u | 1% | 20 | -25%
COc1cccc(/C=N/NC(=O)c2nc(-c3ccccc3)cc(-c3ccccc3)n2)c1O | 0% | u | 17% | -12% | -97* | u
O=C(COc1ccccc1)c1cn(Cc2ccccc2)c2ccccc12 | -14% | u | -11% | -1% | -63* | 4%
CCN(CC)S(=O)(=O)c1nnc(NC(=O)COc2ccc(C)cc2)s1 | 5% | x | x | x | -4 | 0%[46.1 µM]
Cc1cccc(NC(=O)CNC(=O)C23CC4CC(CC(Cl)(C4)C2)C3)n1 | -12% | -5% | 2% | x | -4 | -5%
O=C(NCc1ccc2c(c1)OCO2)c1cc(-c2ccccn2)nc2ccccc12 | -20% | -33%[46.1 µM] | 10µM* | 9% | -19 | -27%
SMILES | FMDV inh | Marburg entry inh | HCV inhibitor | FBPA Giardia inh | HCMV inh | LASV entry inh
FC(F)(F)c1cccc(/C=N/NC(=S)NC2CCCCC2)c1 | 6% | u | -4% | -6% | -95* | u
O=c1cc(N2CCCCC2)c(-c2ccccc2)nn1Cc1ccccc1Cl | 40µM* | u | u | -1% | -18 | u
Cc1ccc(Nc2c(-c3ccccn3)nc3cc(C)ccn23)cc1 | u | u | 2.8µM* | -25% | 0 | u
C#CC1(O)C2C=C(OC)C(=O)C1C(c1ccccc1)C2C (centres undefined) | x | 26%[14.2 µM] | x | x | x | x
COc1cccc(-c2c(-c3cc(OC)cc(OC)c3)n(C)c3ccc(-c4cnc(N5CCOCC5)nc4)cc23)c1 | -17% | x | 4% | x | -65* | x
O=C1CCCC=C1C(O)CCOCc1ccccc1 (centres undefined) | x | 7%[14.2 µM] | x | x | x | x
CN1CCN(C2Cc3ccc(F)cc3Sc3cc(F)c(Cl)cc32)CC1 (centres undefined) | 2% | u | u | x | -95* | u
COc1ccc(-n2c(=O)c(-c3cccs3)nc3cnc(N4CCN(C)CC4)nc32)cc1 | -10% | x | x | -1% | x | x
COc1cccc(/C=N/NC(=O)c2[nH]c(C)c(C(=O)N/N=C/c3cccc(OC)c3)c2C)c1 | u | u | 10µM* | -4% | 153 | -4%
CCC(C)c1cc([N+](=O)[O-])cc([N+](=O)[O-])c1OC(=O)OC(C)C (centres undefined) | x | x | x | -18% | x | x
COc1ccc(-n2c(O)c(/C=C3\C=Nc4ccccc43)c(=O)[nH]c2=O)cc1 | -10% | x | 21% | -7% | 37 | x
COc1ccc(OC2CCN(S(=O)(=O)c3cccc(F)c3)CC2)cc1 | u | -3%[46.1 µM] | u | -2% | -97* | -28%[46.1 µM]
COc1ccc2oc(=O)c(C(=O)NCc3ccc(C)cc3)cc2c1 | 5% | x | 9% | 0% | -100* | x
Cc1cc(NC(=O)CS(=O)CC(=O)Nc2c(C)cccc2C)ccc1-n1cnnn1 (centres undefined) | 4% | u | 4% | 7% | 14 | 4%[46.1 µM]
Cn1c(=S)c2[nH]c(SCCN)nc2n(C)c1=O | -7% | 0% | -9% | x | -6 | 25%
CC(=O)c1cccc(NC(=O)N2CCCCCC2)c1 | 11% | x | 11% | -7% | 22 | x
N#CC1=C(N)Oc2cc3c(cc2C1c1ccc(Cl)cc1)OCO3 (centres undefined) | x | -50% | -27% | -3% | -1 | u
O=c1[nH]c2cccnc2n1-c1cccc([N+](=O)[O-])c1 | -11% | 13%[46.1 µM] | 18% | 6% | -85* | 4%
COc1ccc(NC(=O)Nc2cccc(C(F)(F)F)c2)cn1 | -5% | -26%[46.1 µM] | u | -11% | -63* | u
Cc1nc2c(-c3ccccc3)c(C)[nH]n2c(=O)c1Cc1ccc(Br)cc1 | u | u | x | x | -97* | u
Cc1csc2ncnc(N3CCN(C(=S)Nc4ccc(C(F)(F)F)cc4)CC3)c12 | 10% | x | -8% | -3% | -71* | x
Cc1cnc(C)c(-c2cccc3c2OC(CNC(=O)/C=C/c2ccc(F)c(F)c2)C3)n1 (centres undefined) | -16% | x | x | x | x | x
Cc1cc(C)c2nc(-c3ccccn3)cc(C(=O)Nc3ccc(S(=O)(=O)Nc4cc(C)on4)cc3)c2c1 | u | -9% | 12% | x | 14 | -13%
